BRCT inh green – blocks human BRCA1 BRCT binding to phosphopeptide, green readout | AID 875 | P38398 | 75,000 tested, 0.05% active | Potency, µM (top dose mostly 76.9 µM), without a hit: top-dose activity change, negative = inhibition, most hits filed as inhibitors | BRCA1 BRCT-phosphopeptide binding, green fluorescence polarization;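 also: potency is read from the fitted curve at half-maximal effect; plate controls were peptide without protein for full effect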
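Fluorescence polarization: His-tagged BRCT (~35 kDa BRCA1 C-terminus, 250 nM) bound to 100 nM fluorescein-labeled phosphorylated 10-aa BACH1 peptide, pH 7.3 phosphate buffer with DTT and Tween 20. Compounds incubated 12 min at room temperature; inhibition read as lowered polarization.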
BRCT inh red – disrupts BRCA1 BRCT binding to phosphoprotein, red fluorophore readout. 75,000 tested, 0.03% active. BRCT-phosphopeptide binding, red fluorescence polarization. AID 892. Potency, µM (highest dose often 76.9 µM), for inactives: at the highest dose activity change, negative = inhibition, most hits filed as inhibitors; also: % is scaled to controls: 0 for no effect and ±100 for the full control effect
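Rhodamine-labelled pBACH1 10-mer (100 nM) bound to BRCT domain (100 nM) at pH 7.3; compounds incubated 12 min room temperature, polarization read. Free peptide defines full inhibition; unlabelled decapeptide titrated as control.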
DNA Pol III inh – inhibitors of bacterial DNA polymerase III holoenzyme | reconstituted DNA polymerase III holoenzyme replication, biochemical | Potency, µM (doses to about 57.1 µM), for inactives: at the highest dose activity change, negative = inhibition | 71,000 tested, 0.25% active; also: potency is read from the fitted curve at half-maximal effect; % is scaled to controls: 0 for no effect and ±100 for the full control effect
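Reconstituted *E. coli* holoenzyme (0.35 nM Pol III, 1 nM beta, 154 nM SSB, 2 nM primase) was preincubated with compound for 15 min at RT. Synthesis on 1.4 nM ssM13Gori ran 35 min, then was stopped with PicoGreen/EDTA and read as dsDNA fluorescence.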
TsaE inh – inhibitors of E. coli YjeE (TsaE); purified YjeE enzyme, qHTS inhibition assay; Potency, µM; 71,000 tested, 0.05% active
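Purified YjeE (10 uM) with BODIPY Texas Red-labeled ADP probe (2 uM); compounds pin-transferred, 15 min at room temperature. Binding inhibition read as decreased fluorescence polarization; ADP titration as control.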
Tau fil binding – binds recombinant human tau filaments | recombinant tau filaments, thioflavin S fluorescence, 15 h; filaments grown with octadecylsulfate alongside compound | 71,000 tested, 2% active | P10636 | Potency, µM (titrated, usually from 57.1 µM), for inactives: at the top dose activity change, negative = inhibition;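 also: potency is read from the fitted curve at half-maximal effect; % is scaled to controls: 0 for no effect and ±100 for the full control effect; actives lower thioflavin S fluorescence by blocking filaments or displacing dye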
Target sequence (P10636 whole entry, looked up): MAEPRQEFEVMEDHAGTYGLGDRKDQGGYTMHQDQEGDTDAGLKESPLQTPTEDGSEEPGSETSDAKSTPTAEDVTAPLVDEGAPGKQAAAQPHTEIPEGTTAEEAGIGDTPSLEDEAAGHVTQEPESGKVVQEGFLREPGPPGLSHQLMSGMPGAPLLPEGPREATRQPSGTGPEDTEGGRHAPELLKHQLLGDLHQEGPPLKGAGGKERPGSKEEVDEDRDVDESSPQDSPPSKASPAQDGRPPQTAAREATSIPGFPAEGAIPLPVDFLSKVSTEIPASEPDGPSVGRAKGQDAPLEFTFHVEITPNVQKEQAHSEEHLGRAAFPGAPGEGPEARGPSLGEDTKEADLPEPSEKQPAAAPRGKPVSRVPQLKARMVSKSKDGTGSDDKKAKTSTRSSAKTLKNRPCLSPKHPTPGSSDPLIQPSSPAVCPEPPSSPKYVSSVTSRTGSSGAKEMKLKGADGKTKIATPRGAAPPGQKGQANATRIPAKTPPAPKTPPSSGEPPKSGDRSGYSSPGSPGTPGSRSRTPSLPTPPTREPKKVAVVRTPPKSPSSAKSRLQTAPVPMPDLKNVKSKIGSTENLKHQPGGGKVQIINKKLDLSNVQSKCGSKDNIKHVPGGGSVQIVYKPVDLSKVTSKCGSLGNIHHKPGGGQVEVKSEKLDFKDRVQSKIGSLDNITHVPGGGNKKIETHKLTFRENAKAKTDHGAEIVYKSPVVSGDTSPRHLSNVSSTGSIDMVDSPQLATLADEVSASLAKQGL
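His-tagged recombinant human tau (exons 2, 3 and 10 included), 1 uM, was induced to fibrillize by 30 uM sodium octadecylsulfate with compound present. After 15 h at 37 C, thioflavine S fluorescence (ex 450, em 510 nm) was read.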
ALOX15 inhib – blocks human 15-lipoxygenase activity; Potency, µM (highest dose often 57.1 µM), inactives show at the highest dose activity change, negative = inhibition, most hits filed as inhibitors; 74,000 tested, 1.4% active; P16050; AID 887; purified 15hLO-1, xylenol orange hydroperoxide absorbance; also: potency is read from the fitted curve at half-maximal effect; % is scaled to controls: 0 for no effect and ±100 for the full control effect; nearly all actives have a fitted effect of over 55% in size
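Purified human 15hLO-1 (40 nM) in 25 mM Hepes pH 7.5, 0.01% Triton X-100, preincubated 15 min RT with compound, then 50 uM arachidonic acid for 6 min. Hydroperoxide read by ferrous/xylenol orange, 30 min; 573/405 nm absorbance ratio gave progress.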
Tau ThS bind – tau filament binding by ThS displacement. 60 tested, 40% active. recombinant tau filaments, Thioflavin S fluorescence displacement. AID 911. shares compounds with Tau fil binding. Potency, µM; calls by dose curve
aSyn ThS displ – alpha-synuclein fibril binding by ThS displacement; recombinant alpha-synuclein fibrils, ThS fluorescence displacement; Potency, µM; 60 tested, 40% active; shares compounds with Tau fil binding; calls by dose curve
Abeta ThS displ – displaces Thioflavin S from Abeta1-42 fibrils | Abeta1-42 fibrillization, thioflavin S fluorescence, overnight 37 C | Potency, µM | shares compounds with Tau fil binding | 60 tested, 50% active | AID 956; calls by dose curve
Active calls of the source: *; i = inactive; ? = inconclusive; nt = no result shown; [ ] = dose if it differs, or a comment. The list is not random: actives were taken first. Their share in the collection is about 3.1%. Unless noted, calls follow the shape of the dose curve; as a rule, active = well fitted curve in the direction sought with a large enough effect; inconclusive = small, poorly fitted or top-dose-only effect, or another doubt; inactive = no such curve, though single readings can be large; an effect the other way counts as inactive or inconclusive.

SMILES | BRCT inh green | BRCT inh red | DNA Pol III inh | TsaE inh | Tau fil binding | ALOX15 inhib | Tau ThS bind | aSyn ThS displ | Abeta ThS displ
COC(=O)NC(c1ccco1)[C@@]1(C(=O)OC)CCCC1=O (stereo partly drawn) | -1.3%[15.4 µM] | -0.1%[15.4 µM] | nt | nt | nt | 4.6%[11.4 µM] | nt | nt | nt
CC(=O)OCCNc1cc(N2CCN(C)CC2)c2noc3c2c1C(=O)c1ccccc1-3 | 111.7% | -2.7% | 4.8% | i | 3.16µM* | -11.7% | 2.98µM* | 2.67µM* | 1.3µM*
Cc1ccc(S(=O)(=O)N(CC(=O)O)c2cccc(Cl)c2)cc1 | -0.1% | 0.0% | nt | nt | nt | 5.1% | nt | nt | nt
C[C@H](O)[C@H](O)[C@@H](O)c1cnc2nc(N)[nH]c(=O)c2n1 | nt | nt | -1.5% | i | 16.7% | nt | nt | nt | nt
CCOC(=O)C1=C(C)N=c2s/c(=C\c3cccn3C)c(=O)n2C1c1cccc(OC)c1OC (stereo not drawn) | 33.1% | -4.4% | 0.4% | i | 29.3% | -10.0% | nt | nt | nt
Oc1c(CN2CCOCC2)cc(COCc2ccccc2)c2cccnc12 | -1.8% | -0.3% | 0.1% | i | -47.9% | 23.2% | i | ? | i
Nc1c(N=Nc2ccc(-c3ccc(N=Nc4cc(S(=O)(=O)O)c5ccccc5c4N)cc3)cc2)cc(S(=O)(=O)O)c2ccccc12 | nt | nt | nt | nt | nt | nt | 0.29µM* | 0.423µM* | 2.35µM*
COc1ccccc1CN(Cc1cc2cc(C)ccc2[nH]c1=O)Cc1nnnn1CC1CCCO1 (stereo not drawn) | -0.7% | -0.2% | -9.4% | i | 22.6% | ? | nt | nt | nt
O=C(c1cnccn1)N1CCC2(CC1)CN(C(c1ccccc1)c1ccccc1)C2 | -4.2% | 0.8% | -6.6% | i | 4.7% | 0.1% | nt | nt | nt
N=C(N)c1ccc(N=Nc2c(O)ccc3c2[nH]c2ccccc23)cc1 | -2.5%[15.4 µM] | -0.1%[15.4 µM] | ? | i | 1µM* | 49.3%[11.4 µM] | 0.81µM* | 2.62µM* | 1.03µM*
CN1c2cccc3cccc(c23)N(C)C1(C)C | -1.7% | -0.5% | -0.8% | i | -80.8% | -12.3% | i | ? | ?
Clc1ccccc1-c1nc(NC2CCNCC2)c2ccccc2n1 | -2.4% | 0.6% | -8.1% | i | -18.7% | -8.4% | nt | nt | nt
